Measured values published in ChEMBL document CHEMBL1201862, “PubChem BioAssay data set” (2004).
Hit rate of the full screen: of about 18,000 compounds, about 1,200 (6.7%) were called active. Another 16% or so got no clear call; they are omitted. The calls are words filed in the database; no cut-off is given here. Many of the other results were omitted from the sample, so actives are more common in it than they were.

experiment: qHTS for Inhibitors of binding or entry into cells for Marburg Virus.

For `COC[C@@H]([C@H](O)[C@H](O)C(=O)NCC[C@H](C)c1nc(/C=C/C[C@@H]2O[C@]3(C[C@@H](O)[C@@H]2C)O[C@H]([C@H](C[C@H](O)[C@H](C)[C@H](O)[C@H](C)/C=C(C)/C(C)=C/C=C/C(C)=C\C#N)OC)[C@H](OP(=O)(O)O)C3(C)C)co1)N(C)C`, which Potency is on record?
Its Potency is 0.0411 µM (active).

Which Potency does the source give for `COC(=O)[C@H]1[C@H]2C[C@@H]3c4[nH]c5cc(OC)ccc5c4CCN3C[C@H]2C[C@@H](OC(=O)c2cc(OC)c(OC)c(OC)c2)[C@@H]1OC` here?
Its Potency is 355 µM (active).

With NITROPRUSSIDE, CHEMBL2097081 as the molecule, how does the Potency read?
Its Potency is “inactive; 562.3 nM”.
